Measured values taken from PubChem BioAssay AID1239 (SRMLSC, 2008).
Among all 190,000 compounds or so, about 3,100 (1.6%) were called active. Cut-off read from the data, not from the text of the source: active = fold change above about 3.3; inconclusive = no clear call, values can overlap the other calls; inactive = below that. The entries come from a sample that favours actives as a whole.

Test: activators of NF-kB expression in neurons, primary screen, cell-based, HTS (AID 1239)
Conditions: human neuronal cells, NF-kB reporter expression; at 12.5 µM; active compounds read high

Structure (SMILES)	fold change
NC(=O)Cc1ccc2sc(-c3ccccc3)nc2c1	6.92 (active)
Cc1ccc(-c2csc(NC(=O)c3cccs3)n2)cc1	1.97 (inactive)
O=C(Nc1ccc2nccnc2c1)c1ccco1	1.46 (inactive)
CCCCCC(=O)Nc1ccc(C(=O)N/N=C/c2ccc([N+](=O)[O-])cc2)cc1	1.05 (inactive)
C=C(C)CNC(=S)N/N=C/c1ccccc1OCC(=O)O	1.35 (inactive)
N#CCC(=O)N/N=C/c1ccc(SCC(=O)Nc2ccccc2)o1	1.28 (inactive)
Cc1cc(Br)ccc1NC(=O)C1CCCO1 (stereo not drawn)	1.18 (inactive)
CCOC(=O)C1(Cc2cccc(OC)c2)CCN(Cc2csc(C(C)=O)c2)CC1	0.84 (inactive)
COc1ccc(/C=C2\CCc3ccccc3C2=O)c(OC)c1OC	1.7 (inactive)
Cc1ccccc1Nc1scc(-c2ccc(Br)cc2)[n+]1-c1ccccc1C	0.87 (inactive)
N#CC1=C(N)Oc2[nH]c(=S)[nH]c(=O)c2C12C(=O)Nc1ccccc12 (stereo not drawn)	1.09 (inactive)
CCN(C(=O)COC(=O)c1ccc(COc2ccc3c(C)cc(=O)oc3c2)cc1)C1CCS(=O)(=O)C1 (stereo not drawn)	1.19 (inactive)
CCOC(=O)c1sc2nc(SC)nc(-c3ccccc3)c2c1N	1.18 (inactive)
Cn1nnnc1SCC(=O)Nc1nc2ccccc2s1	1.74 (inactive)
O=C(COc1cccc2ccccc12)Nc1cc(S(=O)(=O)N2CCOCC2)ccc1N1CCOCC1	0.47 (inactive)
O=C(c1cnn(-c2ccc(Cl)cc2)c1)c1ccccc1O	6.38 (active)
COc1cc(-c2nc(-c3ccncc3)no2)cc(OC)c1OC	0.54 (inactive)
C/C(=N/O)c1ccc(N2C(=O)C3C4C=CC(C3C2=O)C2C3C(=O)N(c5ccc(/C(C)=N/O)cc5)C(=O)C3C42)cc1 (stereo not drawn)	1.33 (inactive)
CCCN(CCC)c1ccc(C(O)c2nnc(-c3ccccc3)o2)cc1 (stereo not drawn)	1.05 (inactive)
O=Cc1ccc(Oc2cccc(C(F)(F)F)c2)nc1	1.2 (inactive)
COc1cc2c(cc1OC)CN(C(=O)c1ccc(S(=O)(=O)N3CCCCCC3)cc1)CC2	0.87 (inactive)
O=C(c1cnn2ccccc12)N1CCc2ccccc21	3.74 (active)
COc1ccccc1Cn1c(C)nnc1-c1cnn(C)c1N	1.41 (inactive)
Cc1c(NC(=O)CSc2nnnn2-c2ccc(C(=O)O)cc2)c(=O)n(-c2ccccc2)n1C	1.04 (inactive)
CN1CCN(/N=C2/C(=O)Nc3ccc([N+](=O)[O-])cc32)CC1	1.3 (inactive)
Cc1cccc(-n2c(C)cc(/C=N\NC(=O)c3cccs3)c2C)c1	0.9 (inactive)

Structure (SMILES)	fold change
COC(=O)Cc1ccc(Oc2ncc(C(F)(F)F)cc2Cl)cc1	1.13 (inactive)
N/C(=N\OC(=O)c1ccc2c(c1)OCO2)c1ccc(Br)cc1	3.37 (active)
O=C1CC(c2ccccc2)=NN1c1ccc([N+](=O)[O-])cc1	1.27 (inactive)
O=C(Nc1ccc2c(c1)CCC2)c1ccc(Br)s1	11.1 (active)
NS(=O)(=O)c1cccc(NC(=O)COC(=O)/C=C/c2ccco2)c1	1.19 (inactive)
O=C(Nc1ccc2nc3n(c(=O)c2c1)CCCCC3)c1ccccc1Cl	1.29 (inactive)
COc1ccc(/C=C/CN2CCCC(C(=O)c3cc(F)ccc3F)C2)cc1 (stereo not drawn)	1.06 (inactive)
Cc1ccc(-c2cn3cc([N+](=O)[O-])ccc3n2)cc1	4.75 (active)
O=C(Nc1ccc(Br)cn1)c1ccc([N+](=O)[O-])o1	4.41 (active)
CC(C)(C)c1csc(NC2=NS(=O)(=O)c3ccccc32)n1	3.56 (active)
CCOC(=O)Cn1nnnc1C	0.94 (inactive)
O=C(NCCc1ccccc1)c1ccc(NC2=NC3CS(=O)(=O)CC3S2)cc1 (stereo not drawn)	1.1 (inactive)
O=C(COC(=O)C1CCCCC1)Nc1ccc([N+](=O)[O-])cc1	6.28 (active)
CCCCC(CC)CNC(=O)C(=O)C1C(=O)Nc2ccccc21 (stereo not drawn)	1.17 (inactive)
COc1ccc(C(=O)CSc2nnnn2C)c(OC)c1	1 (inactive)
NC(=O)N1CCc2ccccc21	1.08 (inactive)
Cc1ccc(-c2cn3cc(C)ccc3n2)cc1	0.56 (inactive)
COc1ccc(Cl)cc1C(=O)NCC#N	0.94 (inactive)
Fc1ccccc1N=C1Nc2cccc3cccc1c23	0.99 (inactive)
N/C(=N\OC(=O)Cc1ccc([N+](=O)[O-])cc1)c1ccccn1	1.74 (inactive)
O=C(Nc1ccc(Cl)cc1)C1c2cccc[n+]2CC(=O)N1Cc1ccc2c(c1)OCO2 (stereo not drawn)	1.64 (inactive)
CC(C)C(=O)Nc1ccc2c(c1)oc1ccccc12	4.71 (active)
CCN1CCN(c2ccc([N+](=O)[O-])cc2C(=O)c2ccc(Cl)cc2)CC1	1.37 (inactive)
O=C(NCc1ccccc1)C1=C[C@@H](c2ccc(C(F)(F)F)cc2)C[C@@H](OCc2ccc(CO)cc2)O1	0.94 (inactive)
CC(C)(C)NC(=O)Cn1cnc2cc([N+](=O)[O-])ccc2c1=O	1.11 (inactive)
Cc1c(C(=O)Nc2ccccc2)sc2nc3n(c(=O)c12)CCCCC3	1.58 (inactive)

Structure (SMILES)	fold change
CCOc1ncccc1C(=O)OCC(=O)NC1CC1	1.17 (inactive)
CCn1c(SCc2ccc(C)cc2)nnc1-c1nn(-c2ccccc2)ccc1=O	1.19 (inactive)
COc1ccc(N2CCN(C(=S)Nc3ccc(S(N)(=O)=O)cc3)CC2)cc1	0.85 (inactive)
Clc1ccc(-c2csc(-c3ccncc3)n2)cc1	1.8 (inactive)
Cc1cccc(-n2c(O)c(C=Nc3ccccc3N)c(=O)[nH]c2=O)c1	4.16 (active)
CC(NC(=O)COC(=O)c1ccc(Cl)cc1O)c1ccc(F)cc1 (stereo not drawn)	1.15 (inactive)
O=C(Nc1nnc(CCc2ccccc2)s1)C1CCCO1 (stereo not drawn)	1.38 (inactive)
Cc1ccnc(NC(=O)c2ccc(Cl)c([N+](=O)[O-])c2)c1	2.09 (inactive)
CC(C)C1Nc2c(C(=O)O)cccc2C(Nc2ccccc2C(=O)O)C1(C)C (stereo not drawn)	1.41 (inactive)
NC(N)=Nc1nc2ccc(Br)cc2c(=O)[nH]1	3.87 (active)
O=C(/C=C/c1ccc(Cl)cc1)Nc1ccc(S(=O)(=O)Nc2ncccn2)cc1	0.93 (inactive)
C=CCSc1nc2ccccc2[nH]1	1.17 (inactive)
Cn1cc(Cl)c(C(=O)NNC(=S)Nc2cccc(Cl)c2)n1	1.46 (inactive)
O=C(Cc1ccc([N+](=O)[O-])cc1)N/N=C/c1ccco1	1.05 (inactive)
O=C(O)c1ccc2c(c1)C(=O)N(c1ccc(/C=C/C(=O)c3ccccc3)cc1)C2=O	1.2 (inactive)
COc1cc(S(=O)(=O)N2CCOCC2)ccc1NC(=O)COc1ccc(N(C)S(=O)(=O)c2ccc(C)cc2)cc1	0.76 (inactive)
COc1ccc(/C=C/C(=O)Nc2ccc3c(c2)OCCO3)cc1OC	0.68 (inactive)
O=C(/C=C/c1ccccc1)c1ccoc1	0.94 (inactive)
O=C(Nc1ccn(Cc2ccccc2)n1)c1cccc(F)c1	6.25 (active)
CC(C)OC(=O)CN1CCN(c2ccc(Cl)cc2)CC1	1.18 (inactive)
COc1cc(/C=N\Nc2ccc([N+](=O)[O-])cn2)ccc1OCC(=O)O	1.24 (inactive)
O=C(O)CCCCc1nc2ccccc2s1	1.24 (inactive)
O=C(OCc1ccc([N+](=O)[O-])cc1)c1ccccn1	1.29 (inactive)
CC(=O)c1sc(NC(=O)c2ccc(C)cc2)nc1C	3.36 (active)
OCC(O)CN(c1ccccc1)c1ccccc1 (stereo not drawn)	1.39 (inactive)
COc1ccccc1CC(=O)Nc1ccc(F)cc1F	1.07 (inactive)

Structure (SMILES)	fold change
CC1(C)CC(=O)C(C2c3ccccc3S(=O)(=O)c3ccccc32)C(=O)C1	1.19 (inactive)
CCCCOc1ccc(-c2nnc(-c3ccco3)o2)cc1	3.49 (active)
COc1ccc(C2=NN(c3nc4ccccc4s3)C(=O)C2)cc1	1.02 (inactive)
O=C(/C=C\c1cn(-c2ccccc2)nc1-c1cccs1)N1CCOCC1	0.42 (inactive)
CCCOc1ccc2c3c(c(=O)oc2c1OCCC)CCC3	5.55 (active)
Cc1ccn(-c2cccc(-n3ccc(C)n3)n2)n1	3.56 (active)
C=C1c2cc(CC)ccc2NC(=O)N1c1ccc(C)cc1	1.19 (inactive)
CCOc1ccc2nc(SC(CC)C(=O)Nc3cc(C)on3)sc2c1 (stereo not drawn)	0.94 (inactive)
Cc1ccc(-c2nn(-c3cccc(F)c3)cc2CNCCc2ccncc2)o1	0.82 (inactive)
COc1cccc(/C=C/C(=O)Nc2ccc3c(c2)OCCO3)c1	6.74 (active)
O=C(CN1CCOCC1)Nc1ccc(NC(=O)CN2CCOCC2)c(Cl)c1	1.01 (inactive)
CCC(CC)NC(=O)CSc1nnc(-c2c[nH]c3ccccc23)o1	1.09 (inactive)
COc1ccc(-c2csc(Cc3nc(O)cs3)n2)cc1	3.76 (active)
COc1cc(/C=N/NC(=O)c2cc(C)n(-c3ccc(F)cc3)c2C)cc(OC)c1O	1.02 (inactive)
O=C(Nc1cccc(-c2nnc(-c3ccccc3)o2)c1)C1CCCO1 (stereo not drawn)	0.88 (inactive)
COCCN(C(=O)CCC(=O)Nc1nccs1)C(C(=O)NC(C)(C)C)c1ccc(Cl)cc1 (stereo not drawn)	1.27 (inactive)
CC(C)C(=O)Nc1cccc(C(=O)Nc2ccc3c(c2)OCO3)c1	4.07 (active)
Cc1ccnc(N2CCCC(C(=O)Nc3cc(F)ccc3C)C2)n1 (stereo not drawn)	1.14 (inactive)
CCc1ccc2c(c1)C1(NN=C(c3ccccc3)S1)C(=O)N2 (stereo not drawn)	4.48 (active)
CCN=c1sc(C(=O)Nc2ccccc2)c(C)n1CC	1.3 (inactive)
CN(CCc1ccccn1)C(=O)CCC1CCCN(Cc2ccccc2OC(F)F)C1 (stereo not drawn)	1.15 (inactive)
Cc1c(NC(=O)Nc2ccccc2)cccc1[N+](=O)[O-]	1.43 (inactive)
O=C(Nc1ccc(NC(=O)c2cccs2)cn1)c1ccco1	4.48 (active)
C=CCN1C2CCCC1CC(NC(=S)Nc1cccc(OC)c1)C2 (stereo not drawn)	1.07 (inactive)
Cn1cc(-c2ccccc2)cc(C#N)c1=O	1.11 (inactive)
